# Data taken from the supplement of paper PMC10037445.
# Values joined by “and” are separate entries in the source; they are usually repeats but may differ in a detail not shown here. Equal values may be shown once. Whole data set: some 2,900 compounds, median “NF-kB SEAP reporter activity, fold change vs agonist alone” near 0.99, cut for the highest 2% near 2.6. The sample holds the highest values, similar compounds and a random draw of the others, so the mix is not that of the screen.
# Assays:
# [1] = test system: RAW-Dual; assay: NF-kB SEAP reporter activity, fold change vs agonist alone; higher = enhanced NF-kB activity
# Outline: (§1)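 After 50 nL of library stock was delivered by pin tool to RAW-Dual macrophages (50,000 cells/well, DMEM, 384-well plates), a PRR agonist was added 1 h later and the plates were kept at 37 °C, 5% CO2. Twenty hours later, IRF was read from supernatant by QuantiLuc luminescence and NF-κB by QuantiBlue absorbance at 620 nm. Reporter activity is stated as fold change over agonist-alone wells. Wells with IncuCyte confluency under 70% of agonist controls in both mask sets were counted as cytotoxic.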
# [2] = test system: RAW-Dual; assay: NF-kB SEAP reporter activity, fold change vs agonist alone; cytotoxicity flag (confluency mask): not cytotoxic; higher = enhanced NF-kB activity
# Outline: as §1
# [3] = test system: RAW-Dual; assay: NF-kB SEAP reporter activity, fold change vs agonist alone; cytotoxicity flag (confluency mask): cytotoxic (confluency <70% of control); higher = enhanced NF-kB activity
# Outline: as §1
# [4] = library stock concentration (final ~1000-fold dilution): 10 mM, cytotoxicity flag (confluency mask): not cytotoxic, agonist: Imiquimod (TLR7) […]
# [5] = library stock concentration (final ~1000-fold dilution): 10 mM, cytotoxicity flag (confluency mask): not cytotoxic, agonist: MPLA (TLR4) […]
# [6] = agonist: ODN 1826 (TLR9) 0.5 ug/mL
# [7] = agonist: Pam2CSK4 (TLR2/6) 0.1 ug/mL
# [8] = agonist: Pam3CSK4 (TLR2/1) 0.1 ug/mL
# [9] = library stock concentration (final ~1000-fold dilution): 10 mM, cytotoxicity flag (confluency mask): cytotoxic (confluency <70% of control), agonist: Imiquimod (TLR7) […]
# [10] = library stock concentration (final ~1000-fold dilution): 10 mM, cytotoxicity flag (confluency mask): cytotoxic (confluency <70% of control), agonist: MPLA (TLR4) […]
compound,measurement,setting,value
Cl.N=c1ccn2c(n1)OC1C(O)C(CO)OC12 (centres undefined),NF-kB SEAP reporter activity,[1]; [4],1.8
same,NF-kB SEAP reporter activity,[1]; [5],1.42
Cl.N=c1ccn2c(n1)OC1C(O)C(CO)OC12 (centres undefined) (library stock concentration (final ~1000-fold dilution): 10 mM),NF-kB SEAP reporter activity,[2]; agonist: LPS (TLR4) 0.1 ug/mL,1.33
same,NF-kB SEAP reporter activity,[2]; [6],1.89
same,NF-kB SEAP reporter activity,[2]; [7],1.4
same,NF-kB SEAP reporter activity,[2]; [8],1.83
Brc1ccc(CCCCn2ccnc2)cc1 (library stock concentration (final ~1000-fold dilution): 10 mM),NF-kB SEAP reporter activity,[2]; agonist: LPS (TLR4) 0.1 ug/mL,0.672 and 0.736
same,NF-kB SEAP reporter activity,[2]; [6],0.566 and 0.595
same,NF-kB SEAP reporter activity,[2]; [7],0.493 and 0.552
same,NF-kB SEAP reporter activity,[2]; [8],0.585 and 0.645
CN(C)C(=O)CCSC(SCCC(=O)O)c1cccc(C=Cc2ccc3ccc(Cl)cc3n2)c1 (centres undefined) (library stock concentration (final ~1000-fold dilution): 10 mM),NF-kB SEAP reporter activity,[2]; agonist: LPS (TLR4) 0.1 ug/mL,1.5
same,NF-kB SEAP reporter activity,[2]; [6],1.12
same,NF-kB SEAP reporter activity,[2]; [7],0.936
same,NF-kB SEAP reporter activity,[2]; [8],0.945
CN(C)C(=O)CCSC(SCCC(=O)O)c1cccc(C=Cc2ccc3ccc(Cl)cc3n2)c1 (centres undefined),NF-kB SEAP reporter activity,[1]; [4],0.973
same,NF-kB SEAP reporter activity,[1]; [5],1.05
Cc1cc(N2CCOCC2)ccc1Nc1nc(NC2CCCCC2)c2nc[nH]c2n1,NF-kB SEAP reporter activity,[1]; [4],0.925
same,NF-kB SEAP reporter activity,[1]; [5],1.04
CNC(=O)c1ccccc1Nc1nc(Nc2ccc(N3CCOCC3)cc2OC)ncc1Cl,NF-kB SEAP reporter activity,[1]; [4],0.466
same,NF-kB SEAP reporter activity,[1]; [5],0.594
Cc1cc(N2CCOCC2)ccc1Nc1nc(NC2CCCCC2)c2nc[nH]c2n1 (library stock concentration (final ~1000-fold dilution): 10 mM),NF-kB SEAP reporter activity,[2]; agonist: LPS (TLR4) 0.1 ug/mL,1.44
same,NF-kB SEAP reporter activity,[2]; [6],0.814
same,NF-kB SEAP reporter activity,[2]; [7],1
same,NF-kB SEAP reporter activity,[2]; [8],0.926
Cc1cc(N2CCOCC2)cc2[nH]c(-c3c(NCC(O)c4cccc(Cl)c4)cc[nH]c3=O)nc12 (centres undefined),NF-kB SEAP reporter activity,[1]; [4],2.06
same,NF-kB SEAP reporter activity,[1]; [5],0.802
CNC(=O)c1ccccc1Nc1nc(Nc2ccc(N3CCOCC3)cc2OC)ncc1Cl (library stock concentration (final ~1000-fold dilution): 10 mM),NF-kB SEAP reporter activity,[2]; agonist: LPS (TLR4) 0.1 ug/mL,0.332
same,NF-kB SEAP reporter activity,[2]; [6],0.296
same,NF-kB SEAP reporter activity,[2]; [7],0.134
same,NF-kB SEAP reporter activity,[2]; [8],0.246
Cc1cc(N2CCOCC2)cc2[nH]c(-c3c(NCC(O)c4cccc(Cl)c4)cc[nH]c3=O)nc12 (centres undefined) (library stock concentration (final ~1000-fold dilution): 10 mM),NF-kB SEAP reporter activity,[2]; agonist: LPS (TLR4) 0.1 ug/mL,0.682
same,NF-kB SEAP reporter activity,[2]; [6],3.16
same,NF-kB SEAP reporter activity,[2]; [7],0.436
same,NF-kB SEAP reporter activity,[2]; [8],0.595
Cl.NC12CC3CC(CC(C3)C1)C2 (library stock concentration (final ~1000-fold dilution): 10 mM),NF-kB SEAP reporter activity,[2]; agonist: LPS (TLR4) 0.1 ug/mL,1.03
same,NF-kB SEAP reporter activity,[2]; [6],0.798
same,NF-kB SEAP reporter activity,[2]; [7],0.873
same,NF-kB SEAP reporter activity,[2]; [8],1.02
Cl.NC12CC3CC(CC(C3)C1)C2,NF-kB SEAP reporter activity,[1]; [4],0.884
same,NF-kB SEAP reporter activity,[1]; [5],1.08
Nc1ccccc1NC(=O)c1ccc(CNc2nccc(-c3cccnc3)n2)cc1,NF-kB SEAP reporter activity,[1]; [9],2.7
same,NF-kB SEAP reporter activity,[1]; [10],2.58
Nc1ccccc1NC(=O)c1ccc(CNc2nccc(-c3cccnc3)n2)cc1 (library stock concentration (final ~1000-fold dilution): 10 mM),NF-kB SEAP reporter activity,[3]; agonist: LPS (TLR4) 0.1 ug/mL,5.7
same,NF-kB SEAP reporter activity,[3]; [6],3.2
same,NF-kB SEAP reporter activity,[3]; [7],0.984
same,NF-kB SEAP reporter activity,[3]; [8],1.9
Nc1ccccc1NC(=O)c1ccc(CNC(=O)OCc2cccnc2)cc1 (library stock concentration (final ~1000-fold dilution): 10 mM),NF-kB SEAP reporter activity,[2]; agonist: LPS (TLR4) 0.1 ug/mL,1.22
same,NF-kB SEAP reporter activity,[2]; [6],1.02
same,NF-kB SEAP reporter activity,[2]; [7],1.07
same,NF-kB SEAP reporter activity,[2]; [8],1.14
Cc1ccc(NC(=O)c2ccc(CN3CCN(C)CC3)cc2)cc1Nc1nccc(-c2cccnc2)n1,NF-kB SEAP reporter activity,[1]; [4],1.31
same,NF-kB SEAP reporter activity,[1]; [5],1.69
Nc1ccccc1NC(=O)c1ccc(CNC(=O)OCc2cccnc2)cc1,NF-kB SEAP reporter activity,[1]; [4],0.921
same,NF-kB SEAP reporter activity,[1]; [5],1.06
Cc1ccc(NC(=O)c2ccc(CN3CCN(C)CC3)cc2)cc1Nc1nccc(-c2cccnc2)n1 (library stock concentration (final ~1000-fold dilution): 10 mM),NF-kB SEAP reporter activity,[2]; agonist: LPS (TLR4) 0.1 ug/mL,1.23
same,NF-kB SEAP reporter activity,[2]; [6],0.212
same,NF-kB SEAP reporter activity,[2]; [7],1.55
same,NF-kB SEAP reporter activity,[2]; [8],1.42
O=P(O)(O)Oc1cccc2ccccc12 (library stock concentration (final ~1000-fold dilution): 10 mM),NF-kB SEAP reporter activity,[2]; agonist: LPS (TLR4) 0.1 ug/mL,1.05
same,NF-kB SEAP reporter activity,[2]; [6],0.917
same,NF-kB SEAP reporter activity,[2]; [7],1.16
same,NF-kB SEAP reporter activity,[2]; [8],0.879
O=P(O)(O)Oc1cccc2ccccc12,NF-kB SEAP reporter activity,[1]; [5],1.08
O=C(/C=C/c1cncc(F)c1)c1c(-c2ccccc2)c2cc(Cl)ccc2[nH]c1=O (library stock concentration (final ~1000-fold dilution): 10 mM),NF-kB SEAP reporter activity,[3]; agonist: LPS (TLR4) 0.1 ug/mL,0.257
same,NF-kB SEAP reporter activity,[3]; [6],0.212
same,NF-kB SEAP reporter activity,[3]; [7],0.0981
same,NF-kB SEAP reporter activity,[3]; [8],0.253
O=C(/C=C/c1cncc(F)c1)c1c(-c2ccccc2)c2cc(Cl)ccc2[nH]c1=O,NF-kB SEAP reporter activity,[1]; [9],0.157
same,NF-kB SEAP reporter activity,[1]; [10],0.259
COC1/C=C/OC2(C)Oc3c(C)c(O)c4c(O)c(c(/C=N/N5CCN(C6CCCC6)CC5)c(O)c4c3C2=O)NC(=O)/C(C)=C/C=C/C(C)C(O)C(C)C(O)C(C)C(OC(C)=O)C1C (centres undefined),NF-kB SEAP reporter activity,[1]; [4],1.11
same,NF-kB SEAP reporter activity,[1]; [5],0.969
COC1/C=C/OC2(C)Oc3c(C)c(O)c4c(O)c(c(/C=N/N5CCN(C6CCCC6)CC5)c(O)c4c3C2=O)NC(=O)/C(C)=C/C=C/C(C)C(O)C(C)C(O)C(C)C(OC(C)=O)C1C (centres undefined) (library stock concentration (final ~1000-fold dilution): 10 mM),NF-kB SEAP reporter activity,[2]; agonist: LPS (TLR4) 0.1 ug/mL,1.56
same,NF-kB SEAP reporter activity,[2]; [6],0.892
same,NF-kB SEAP reporter activity,[2]; [7],0.643
same,NF-kB SEAP reporter activity,[2]; [8],0.742
O=C(O)CC[C@@H](O)C(=O)O (library stock concentration (final ~1000-fold dilution): 10 mM water),NF-kB SEAP reporter activity,[2]; agonist: LPS (TLR4) 0.1 ug/mL,1.44
same,NF-kB SEAP reporter activity,[2]; [6],1.16
same,NF-kB SEAP reporter activity,[2]; [7],1.17
same,NF-kB SEAP reporter activity,[2]; [8],1.12
O=C(O)CC[C@@H](O)C(=O)O,NF-kB SEAP reporter activity,"[1]; library stock concentration (final ~1000-fold dilution): 10 mM water, cytotoxicity flag (confluency mask): not cytotoxic, agonist: Imiquimod (TLR7) […]",0.93
same,NF-kB SEAP reporter activity,"[1]; library stock concentration (final ~1000-fold dilution): 10 mM water, cytotoxicity flag (confluency mask): not cytotoxic, agonist: MPLA (TLR4) […]",1.07
CC1(C)OCC(COC(=O)CCc2ccc(OCC(O)CNCCNC(=O)N3CCOCC3)cc2)O1.Cl (centres undefined) (library stock concentration (final ~1000-fold dilution): 10 mM),NF-kB SEAP reporter activity,[2]; agonist: LPS (TLR4) 0.1 ug/mL,0.799
same,NF-kB SEAP reporter activity,[2]; [6],0.908
same,NF-kB SEAP reporter activity,[2]; [7],1.04
same,NF-kB SEAP reporter activity,[2]; [8],0.926
CC1(C)OCC(COC(=O)CCc2ccc(OCC(O)CNCCNC(=O)N3CCOCC3)cc2)O1.Cl (centres undefined),NF-kB SEAP reporter activity,[1]; [4],0.97
same,NF-kB SEAP reporter activity,[1]; [5],1.01
CC(C)(C)OC(=O)Nc1ccc(-c2cc(C(=O)NCCCCCCC(=O)NO)no2)cc1,NF-kB SEAP reporter activity,[1]; [9],0.912
same,NF-kB SEAP reporter activity,[1]; [10],1.81
CC(C)(C)OC(=O)Nc1ccc(-c2cc(C(=O)NCCCCCCC(=O)NO)no2)cc1 (library stock concentration (final ~1000-fold dilution): 10 mM),NF-kB SEAP reporter activity,[3]; agonist: LPS (TLR4) 0.1 ug/mL,6.9
same,NF-kB SEAP reporter activity,[3]; [6],1.11
same,NF-kB SEAP reporter activity,[3]; [7],1.33
same,NF-kB SEAP reporter activity,[3]; [8],1.21
CC(C)C1C(=O)NC(CCCNC(=N)N)C(=O)NCC(=O)NC(CC(=O)O)C(=O)NC(Cc2ccccc2)C(=O)N1C.O=C(O)C(F)(F)F (centres undefined),NF-kB SEAP reporter activity,[1]; [4],0.977
same,NF-kB SEAP reporter activity,[1]; [5],1.11
CC(C)C1C(=O)NC(CCCNC(=N)N)C(=O)NCC(=O)NC(CC(=O)O)C(=O)NC(Cc2ccccc2)C(=O)N1C.O=C(O)C(F)(F)F (centres undefined) (library stock concentration (final ~1000-fold dilution): 10 mM),NF-kB SEAP reporter activity,[2]; agonist: LPS (TLR4) 0.1 ug/mL,0.99
same,NF-kB SEAP reporter activity,[2]; [6],1.01
same,NF-kB SEAP reporter activity,[2]; [7],0.985
same,NF-kB SEAP reporter activity,[2]; [8],0.921
